This excerpt belongs to a sample that is enriched for hits.
Pf Dd2 inh = inhibitors of Plasmodium falciparum Dd2 growth; P. falciparum Dd2 growth, SYBR Green, 72 h; Potency, µM (doses to about 28.9 µM), most hits filed as inhibitors; actives 4.3% (n = 120,000); AID 1347417; active = well fitted inhibition curve with a large enough effect; also: nearly all actives have a fitted effect of over 65% in size
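Infected erythrocytes (Dd2, 0.3% parasitemia, 2.5% hematocrit final) are added to compound in RPMI-1640/Albumax II medium, grown 72 h at 37C in low oxygen, then lysed with saponin/Triton-X containing SYBR Green and read by fluorescence.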
Large screens that a line does not name were inactive.

Cn1cc(CN2CCNc3cc(Nc4ccccc4)ncc3C2)cn1	none
CSc1ccc(/C=C/c2nc3ccccc3n2S(=O)(=O)c2ccc(F)c(C)c2)cc1	none
CCOc1ccc(CC(=O)N2CCC(Cc3nc(-c4ccc(F)cc4)no3)CC2)cc1	none
O=C(NCc1csc(-c2ncccn2)n1)C1COc2ccccc2C1 (stereo not given)	none
CCCOc1cccc(C2c3c(-c4ccccc4O)n[nH]c3C(=O)N2Cc2ccco2)c1 (stereo not given)	Pf Dd2 inh 5.6µM
COc1ccc(-c2cc(N3CCC(NC(=O)c4ccc(F)cc4Cl)C3)n[nH]2)cc1 (stereo not given)	none
CCc1ccc(-n2c(=O)c3cccnc3n2CC(=O)Nc2cc(F)ccc2F)cc1	Pf Dd2 inh 5µM
Cc1nc2c(c(-c3ccc(Cl)cc3)n1)CCN(C(=O)Nc1ccccc1)CC2	none
O=C(Cc1ccccc1)N1CCC2(CCCN(C3CCOCC3)C2=O)C1 (stereo not given)	none
COCCn1nc2n(c1=O)CCN(Cc1sccc1C)CC2	none
CCN(CC)C(=O)Cn1c(=O)cc(C)c2c(C)nn(C)c21	none
O=C(O)CCCC(=O)N1Cc2ccccc2CC2(CCCCN2CC2CCCC2)C1 (stereo not given)	none
Cc1csc(NC(=O)c2cnc3c(c2)N(C(=O)Cc2ccc(C(C)C)cc2)CCC3)n1	Pf Dd2 inh 7.1µM
COCCNC(=O)c1cc(-c2ccccc2Oc2ccccc2)cc2ncn(C)c12	none
Cc1ccc(CNC(=O)CC2=C3CCCCC3N(Cc3ccc(F)cc3)C2=O)cc1 (stereo not given)	none
C#CCNC(=O)C[C@@H]1c2nc(NC(=O)c3ccc(C(C)(C)C)cc3)sc2C[C@@H]2[C@](C)(CO)[C@H](O)CC[C@]21C	Pf Dd2 inh 3.98µM
COc1ccc(CNC(=O)[C@@H]2Cc3nc[nH]c3CN2Cc2ccc(C(=O)O)cc2)cc1	none
CCN1CCN(CCCNC(=O)CCC[C@H]2NC[C@@H]3C[C@H]2CN(Cc2ccccc2)C3)CC1	none
COc1ccc(F)c(CN2CCCC(O)(CN3CCC(C(C)C)CC3)C2=O)c1 (stereo not given)	none
O=C(Nc1ccc2c(N3CCCCC3)ncnc2c1)c1ccc(F)c(F)c1	Pf Dd2 inh 2µM
Cc1ccc(-c2nnc(Nc3cccc(O)c3)c3ccccc23)cc1S(=O)(=O)N1CCN(C)CC1	Pf Dd2 inh 10µM
O=C(NCc1cccc(Cl)c1)c1cc2c(s1)CCN(C(=O)c1ccccc1)C2	Pf Dd2 inh 10µM
CNC(C)c1ccc(OC(F)(F)F)cc1 (stereo not given)	none
COc1ccccc1-c1nc(-c2nnn3c2COC(c2ccccc2Cl)C3)no1 (stereo not given)	none
COc1ccc2c(c1)c(=O)c(S(=O)(=O)c1ccc(Cl)cc1)cn2C	none
Cc1cccc(-n2ncc(C(=O)N3CCOCC3)c2C2CCN(C(=O)OC(C)(C)C)CC2)c1	none
CN(Cc1cccnc1)c1nc2c(c(=O)[nH]1)CCN(Cc1ccc(F)cc1)CC2	none
Cc1ccc(C)c(C(=O)NCc2nnc3cc(-c4nc(C(C)C)no4)ccn23)c1	none
CNC(=O)c1noc([C@@H]2CC(F)(F)CN2C(=O)c2cccc(C)c2)n1	none
COc1cc(Nc2nc(SCC(=O)c3ccc(Cl)c(Cl)c3)nc3ccccc23)cc(OC)c1	none
Cc1ccc(Nc2nc3c(S(=O)(=O)c4ccccc4)nnn3c3ccsc23)c(C)c1	none
Cc1ccc(C(=O)Nc2ccc(F)cc2)cc1S(=O)(=O)N1CCOCC1	none
CN(C)Cc1nnc(C2CC(NC(=O)CSCC3CC3)C2)n1C (stereo not given)	none
O=C1c2[nH]nc(-c3ccccc3O)c2C(c2cccc(Br)c2)N1Cc1ccncc1 (stereo not given)	none
Cc1ccc(C(=O)N[C@H]2CO[C@H]3[C@@H]2OC[C@@H]3n2nnnc2Oc2ccccc2)cc1	none
Cc1cccc(C(=O)N2C(C(=O)N3CCOCC3)COC23CCN(C(=O)CC(C)(C)C)CC3)c1 (stereo not given)	none
CCOc1ccc(C2NC(=O)N(CC(=O)NC3CCCC3)C3=C2C(=O)OC3)cc1 (stereo not given)	none
O=C(NCCn1cccn1)c1ccc(C2CCNC2)cc1 (stereo not given)	none
CCOCCCNC(=O)N1CCC(Cc2nc(-c3ccncc3)n[nH]2)CC1	none
COc1ccc(NC(=O)c2cc(CN3CCCC3)on2)cc1Cl	none
COc1ccc(S(=O)(=O)c2cn(Cc3ccccc3)c3cc(N4CCCC4)c(F)cc3c2=O)cc1	Pf Dd2 inh 12.6µM
O=C(Nc1cccc(C(F)(F)F)c1)c1cnc2c(c1)N(C(=O)CCc1ccccc1)CCC2	none
Cc1ccc(-c2nc3cnccn3c2NCCC(=O)O)cc1	none
CCOc1cc(=O)n2c(c1C(=O)Nc1cccc(C(F)(F)F)c1)CCCC2	none
O=C1c2c(nc(CNc3ccc(OC(F)(F)F)cc3)n2Cc2ccccc2)NCCN1CCN1CCOCC1	Pf Dd2 inh 5.01µM
Cc1noc([C@@H](C)NS(=O)(=O)c2ccc(Cl)cc2)c1C(=O)O	none
COc1cc(C(CC(=O)Nc2cccc(C(C)=O)c2)N2Cc3ccccc3C2=O)cc(OC)c1OC (stereo not given)	Pf Dd2 inh 10µM
O=C(c1ccn(C(F)F)n1)N1CCc2nc(-c3ccc(Cl)cc3)[nH]c2C1	Pf Dd2 inh 12.6µM
O=C(c1ccccc1)N1CCC(Oc2nccnc2N2CCOCC2)C1 (stereo not given)	none
Cc1cccc(N2CCN(C(=O)c3cn(CC(C)C)c(=O)c4c3c3ccccc3n4C)CC2)c1C	Pf Dd2 inh 11µM
C=CCNC(=O)c1coc(COc2ccc3c(c2)C(c2ccc(C)cc2)N(C(=O)C2CC2)CC3)n1 (stereo not given)	none
COc1ccc(F)cc1-c1ccc(C(=O)O)cc1	none
